# Measurements from the supplement of paper PMC6555819.
# Key:
# Assay in all cases: PBM binding z-score (relative to random genomic background probes); higher = stronger binding; sequences stand for … in GC…GCGATTGACAGCGTAGAATGAAGG
# [1] = test system: RARb homodimer (NR concentration 270 nM)
# Procedure, shortened: (§1)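 Probes were double-stranded and carried 34-nt variable regions with direct-repeat seeds, single-nucleotide variants, half-site ablations and random human genomic background sequences, printed on custom Agilent 4×180K protein-binding microarrays. Arrays were incubated 1 h with ligand-free nuclear receptor dimers in PBS pH 7.4, 2% milk, 0.02% Triton X-100, 1 mM DTT, 0.2 mg/mL BSA and 0.4 mg/ml salmon testes DNA. Antibodies against each partner (one per run) detected binding, and scanned fluorescence was regression-normalized. Binding z-scores use the random background probes as reference.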
# [2] = test system: RARg:RXRa (NR concentration 270 nM, RXRa partner concentration 90 nM)
# Procedure, shortened: as §1
# [3] = test system: RARg homodimer (NR concentration 270 nM)
# Procedure, shortened: as §1
# [4] = test system: RXRa DBDmut IVT, anti-RXR (DBD mutation: RXRa K156A/R161A, NR concentration 90 nM)
# Procedure, shortened: as §1
# [5] = test system: RXRa homodimer (NR concentration 180 nM)
# Procedure, shortened: as §1
# [6] = test system: THRa:RXRa (NR concentration 90 nM, RXRa partner concentration 90 nM)
# Procedure, shortened: as §1
# [7] = test system: THRa homodimer (NR concentration 90 nM)
# Procedure, shortened: as §1
# [8] = test system: VDR homodimer (NR concentration 270 nM)
# Procedure, shortened: as §1
sequence,measurement,setting,value
ATCTCTTGGTAACCAAGTTCAGTGAATGCCGAAC,PBM binding z-score,[1],1.4
same,PBM binding z-score,[2],0.23
same,PBM binding z-score,[3],0.417
same,PBM binding z-score,[4],1.2
same,PBM binding z-score,[5],0.509
same,PBM binding z-score,[6],0.819
same,PBM binding z-score,[7],0.000236
same,PBM binding z-score,[8],2.57
CCTATTAGTTGACCATAAGGGCAACTGAAGCTCG,PBM binding z-score,[1],2.04
same,PBM binding z-score,[2],1.5
same,PBM binding z-score,[3],1.31
same,PBM binding z-score,[4],0.724
same,PBM binding z-score,[5],0.69
same,PBM binding z-score,[6],1.99
same,PBM binding z-score,[7],1.28
same,PBM binding z-score,[8],0.824
CCTACTGGGCCCCGAAAGGTCATTGATTCAGTGA,PBM binding z-score,[1],4.21
same,PBM binding z-score,[2],4.35
same,PBM binding z-score,[3],3.23
same,PBM binding z-score,[4],-0.457
same,PBM binding z-score,[5],4.99
same,PBM binding z-score,[6],3.04
same,PBM binding z-score,[7],1.03
same,PBM binding z-score,[8],1.81
CAAATTAGGTCAAAGGTCAAAGTCGAGCCAACCA,PBM binding z-score,[1],5.41
same,PBM binding z-score,[2],9.09
same,PBM binding z-score,[3],7.57
same,PBM binding z-score,[4],3.17
same,PBM binding z-score,[5],10.4
same,PBM binding z-score,[6],4.76
same,PBM binding z-score,[7],2.4
same,PBM binding z-score,[8],3.43
CGAACTAGGTCAGACCAGGACAGTGAAGGATGAT,PBM binding z-score,[1],2.36
same,PBM binding z-score,[2],2.82
same,PBM binding z-score,[3],3.53
same,PBM binding z-score,[4],0.518
same,PBM binding z-score,[5],1.51
same,PBM binding z-score,[6],4.75
same,PBM binding z-score,[7],0.741
same,PBM binding z-score,[8],-0.102
ATATGTAGGTTACAGCCGGGTCATTCAGGCTATG,PBM binding z-score,[1],2.93
same,PBM binding z-score,[2],4.28
same,PBM binding z-score,[3],2.25
same,PBM binding z-score,[4],0.721
same,PBM binding z-score,[5],3.34
same,PBM binding z-score,[6],3.57
same,PBM binding z-score,[7],1.89
same,PBM binding z-score,[8],2.96
TGAATGAGGTTAAAGATCAGGGAGCGTGGCGTCG,PBM binding z-score,[1],0.534
same,PBM binding z-score,[2],1.95
same,PBM binding z-score,[3],0.676
same,PBM binding z-score,[4],0.869
same,PBM binding z-score,[5],3.86
same,PBM binding z-score,[6],2.43
same,PBM binding z-score,[7],0.271
same,PBM binding z-score,[8],-0.0422
CCTCGGCGGACAGAAGGTCAGAGCTGTCCGCTTT,PBM binding z-score,[1],2.77
same,PBM binding z-score,[2],2.53
same,PBM binding z-score,[3],1.99
same,PBM binding z-score,[4],-0.44
same,PBM binding z-score,[5],1.64
same,PBM binding z-score,[6],1.05
same,PBM binding z-score,[7],-0.714
same,PBM binding z-score,[8],-0.703
CCGAGTAGGTTACGGGGCATTCAGGCAACGGTGA,PBM binding z-score,[1],1.11
same,PBM binding z-score,[2],1.02
same,PBM binding z-score,[3],1.07
same,PBM binding z-score,[4],-0.416
same,PBM binding z-score,[5],1.16
same,PBM binding z-score,[6],0.851
same,PBM binding z-score,[7],-0.136
same,PBM binding z-score,[8],0.121
AGAATGAGGTTACCAAAGATCAGGGAAACGCTTG,PBM binding z-score,[1],0.765
same,PBM binding z-score,[2],2.19
same,PBM binding z-score,[3],1.68
same,PBM binding z-score,[4],1.25
same,PBM binding z-score,[5],2.57
same,PBM binding z-score,[6],3.04
same,PBM binding z-score,[7],0.9
same,PBM binding z-score,[8],0.1
TCATATAGGTAAATAGGTGAAAGTCCGTAAGTTA,PBM binding z-score,[1],1.17
same,PBM binding z-score,[2],1.26
same,PBM binding z-score,[3],0.407
same,PBM binding z-score,[4],1.39
same,PBM binding z-score,[5],1.62
same,PBM binding z-score,[6],0.865
same,PBM binding z-score,[7],0.0399
same,PBM binding z-score,[8],0.337
GTGCCAAGGTGAATAGGTCGTTGATGAGTAGGCG,PBM binding z-score,[1],1.92
same,PBM binding z-score,[2],2.61
same,PBM binding z-score,[3],1.46
same,PBM binding z-score,[4],-0.262
same,PBM binding z-score,[5],1.55
same,PBM binding z-score,[6],1.72
same,PBM binding z-score,[7],0.56
same,PBM binding z-score,[8],-0.115
TCTCGGAGGACACGAAAGGCCAGAGCTCGACATC,PBM binding z-score,[1],1.53
same,PBM binding z-score,[2],0.946
same,PBM binding z-score,[3],1.9
same,PBM binding z-score,[4],0.804
same,PBM binding z-score,[5],0.296
same,PBM binding z-score,[6],1.54
same,PBM binding z-score,[7],0.338
same,PBM binding z-score,[8],-0.482
ATATGTAGGTTAGCTGGTGTCATTCAGACTAGGC,PBM binding z-score,[1],0.884
same,PBM binding z-score,[2],0.888
same,PBM binding z-score,[3],0.979
same,PBM binding z-score,[4],0.243
same,PBM binding z-score,[5],0.936
same,PBM binding z-score,[6],2.52
same,PBM binding z-score,[7],-0.1
same,PBM binding z-score,[8],0.617
